Screen size: about 2,200 compounds; about 45 (2%) were called active. The list is a sample of the results. Results with a measured potency or affinity are listed apart. A number with no mark means an inactive call. How the calls were made is not given here.

From PubChem BioAssay AID1438 (Sanford-Burnham Center for Chemical Genomics, 2008) come the findings set out here.

This assay deals with Runt-related transcription factor 1 (Homo sapiens) + Core-binding factor subunit beta (Homo sapiens) (UniProt Q01196+Q13951). Briefly: inhibitors of RUNX1 Runt–CBFb-SMMHC binding, biochemical, TR-FRET (AID 1438). The conditions noted are these: TR-FRET Runt domain–CBFb-SMMHC binding, at 20 µM, hits give high values. Background: TR-FRET usually uses a lanthanide donor and a delayed reading to cut background.
Sequence of Runt-related transcription factor 1 (Homo sapiens) + Core-binding factor subunit beta (Homo sapiens) (Q01196 whole entry, looked up, the tested form may be a part): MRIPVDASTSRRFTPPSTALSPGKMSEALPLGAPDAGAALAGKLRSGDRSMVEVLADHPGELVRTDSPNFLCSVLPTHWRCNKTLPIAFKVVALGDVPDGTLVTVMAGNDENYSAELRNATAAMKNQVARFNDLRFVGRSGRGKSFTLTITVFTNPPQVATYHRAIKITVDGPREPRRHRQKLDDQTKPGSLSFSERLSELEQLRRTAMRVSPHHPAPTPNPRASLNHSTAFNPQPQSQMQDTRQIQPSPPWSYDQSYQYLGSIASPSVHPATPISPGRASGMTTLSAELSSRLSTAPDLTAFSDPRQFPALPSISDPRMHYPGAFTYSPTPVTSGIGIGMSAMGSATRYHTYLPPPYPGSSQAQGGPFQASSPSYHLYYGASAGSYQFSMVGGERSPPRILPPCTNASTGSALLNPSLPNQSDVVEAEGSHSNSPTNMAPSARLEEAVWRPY
Sequence of Runt-related transcription factor 1 (Homo sapiens) + Core-binding factor subunit beta (Homo sapiens) (Q13951 whole entry, looked up, the tested form may be a part): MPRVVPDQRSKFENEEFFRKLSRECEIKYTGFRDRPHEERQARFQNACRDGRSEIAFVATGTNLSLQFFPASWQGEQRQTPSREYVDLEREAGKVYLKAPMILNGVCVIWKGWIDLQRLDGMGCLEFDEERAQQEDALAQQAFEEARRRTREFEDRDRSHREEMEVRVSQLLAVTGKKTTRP
In general, inhibition refers to the relative decrease from the control value, in per cent. As to `Cc1ccc(/C=C/C(=O)Nc2cccc3ncccc23)o1`, the inhibition is 19.8%.

`CCn1c(O)c(C=Nc2ccccc2)sc1=S`: the inhibition was -3.7%.

Take `CCc1ccc(S(=O)(=O)Nc2ccc(-c3nc4cccnc4s3)cc2)s1`: the inhibition was 44%.

On to `O=C(Cn1c2ccccc2c(=O)c2ccccc21)Nc1cccc(F)c1`, for which the inhibition is 39%.

Consider `COCCCNC(=O)c1cc2c(=O)n3cc(C)ccc3nc2nc1NCC1CCCO1` (configuration not stated), for which the inhibition is -2.6%.

`COc1cccc(C(=O)Nc2nc3c(s2)CN(C)CC3)c1`: the inhibition is -21%.

For `COC(=O)C1C(O)CCC2CN3CCc4c([nH]c5ccccc45)C3CC21` (configuration not stated), the inhibition was -11.7%.

For the compound `COc1cc(/C=C/C(=O)OCC(=O)Nc2ccccc2Sc2ccc(Cl)cc2)ccc1O`, the inhibition is 1.1%.

Turning to `C=CCNC(=O)/C(C#N)=C/c1c(N(Cc2ccccc2)Cc2ccccc2)nc2ccccn2c1=O`, the inhibition was 19.2%.

As for `Cc1cc(-c2nc3cccnc3s2)ccc1NS(=O)(=O)c1cccs1`, the inhibition was -9.2%.

For `c1cc2c(cc1-c1csc(NNC3=NCCCCC3)n1)OCCO2`, the inhibition is -4.3%.

`CCN(CC)c1ccc(/C=N\NC(=O)c2cccc3cc[nH]c23)cc1`: the inhibition is 5.9%.

In the case of `C=CCNc1nc(NCc2ccccc2)c(C#N)c2c1CN(C)CC2`, the inhibition was 31.3%.

As for `COCCCn1c(=NC(=O)c2ccncc2)c(C#N)cc2c(=O)n3cccc(C)c3nc21`, the inhibition was 14%.

As to `Cc1cccn2c(=O)c3cc(C#N)c(=NC(=O)c4ccco4)n(Cc4ccco4)c3nc12`, the inhibition is -9.7%.

For the compound `CCCCCCc1cc2cc(S(=O)(=O)c3ccc(Cl)cc3)c(=O)oc2cc1O`, the inhibition is 12.2%.

Regarding `Cc1ccc(-n2c(=O)c(C#N)cc3c(=O)n4cccc(C)c4nc32)cc1`, the inhibition is 48.6%.

Regarding `COc1cc(N2C(=O)C=CC2=O)c(OC)cc1Cl`, the inhibition was -8.5%.

As for `O=C(O)c1cc2ccc3ccccc3c2oc1=O`, the inhibition was 34.5%.

Regarding `COc1ccc(C2C=C(c3ccccc3)Nc3ncnn32)cc1` (configuration not stated), the inhibition is 30.8%.

Take `CCOC(=O)c1cc2c(=O)n3ccccc3nc2n(CCCOC)c1=NC(=O)c1ccncc1`: the inhibition is 2.5%.

Consider `CCOC(=O)c1sc(-c2ccc(Cl)cc2)nc1O`, for which the inhibition is -7.6%.

In the case of `Cc1cccn2c(=O)c3cc(C(=O)NCc4ccco4)c(=N)n(CCc4ccccc4)c3nc12`, the inhibition is -9.3%.

Turning to `O=C1C2C3C=CC(CO)(O3)C2C(=O)N1c1ccc(-c2ccccc2)cc1` (configuration not stated), the inhibition was 27.4%.

For `Cc1ccc2nc3c(cc(S(=O)(=O)c4ccccc4)c(=N)n3Cc3ccco3)c(=O)n2c1`, the inhibition is -7.9%.

For `O=C(Nc1nc2c(s1)CN(Cc1ccccc1)CC2)C1CCCC1`, the inhibition was -11.2%.

Turning to `C=CCOc1ccc(C2C(C#N)=C(N)N(Nc3ccccc3)C3=C2C(=O)CCC3)cc1OC` (configuration not stated), the inhibition was 32.3%.

`O=c1[nH]c2ccccc2n2c(-c3ccccc3)nnc12`: the inhibition was 84.1% (active).

With `CCCn1c(C)nc2c(c1=O)c1nc3ccccc3nc1n2CCC1=CCCCC1`, the inhibition was 36.3%.

In the case of `CCC(C)n1c(=N)c(C#N)cc2c(=O)n3cccc(C)c3nc21` (configuration not stated), the inhibition is -18.9%.

As to `Nc1ccc2c(C(F)(F)F)cc(=O)oc2c1`, the inhibition was 18.1%.

For the compound `COc1cc2cc(C(=O)N3CCN(Cc4ccc5c(c4)OCO5)CC3)c(=O)oc2cc1OC`, the inhibition is -6.8%.

`COc1ccccc1NC(=O)c1cc2ccccc2o/c1=N\O`: the inhibition is 30.6%.

Regarding `COCCCNC(=O)c1cc2c(=O)n3cccc(C)c3nc2n(C(C)C)c1=N`, the inhibition was 1.4%.

For the compound `CNC(=O)c1cc2c(ccc3ccccc32)oc1=N`, the inhibition is 2.9%.

`CC(C)OC(=O)c1c2nc3ccccc3nc2n2c1[nH]c(=O)c1ccccc12`: the inhibition is -203%.

As to `O=c1c2ccccc2sn1-c1nccs1`, the inhibition is -7%.

For the compound `O=C(COC(=O)COc1ccccc1[N+](=O)[O-])NC1CCCC1`, the inhibition is -6%.

For the compound `CC(=O)N=c1c(C#N)cc2c(=O)n3ccccc3nc2n1CCCOC(C)C`, the inhibition is 7.1%.

Take `CCc1cc2c(COC(=O)c3c(C)noc3C)cc(=O)oc2cc1O`: the inhibition was -33.2%.

Turning to `CCOC(=O)C1=C(CSc2nc3c(cc2C#N)CN(C)CC3)OC(N)=C(C#N)C1c1ccc(F)cc1` (configuration not stated), the inhibition was 22.5%.

Regarding `COc1ccc(OCCn2cc(/C=C(\C#N)C(=O)NCc3ccco3)c3ccccc32)cc1`, the inhibition is -10.8%.

Turning to `CC(C)OCCCn1c(=N)c(C(N)=S)cc2c(=O)n3ccccc3nc21`, the inhibition was 49.7%.

Turning to `CC(=O)Nc1nc2n(n1)C(c1ccc(Cl)cc1)C=C(C)N2` (configuration not stated), the inhibition is 45.7%.

For `Cc1cc(=O)oc2cc(OC(=O)c3cncc(Br)c3)ccc12`, the inhibition is -4.4%.

With `CCOc1ccc(-n2c(N)c(C(=O)NCc3ccco3)c3nc4ccccc4nc32)cc1`, the inhibition was 43.5%.

Consider `CN1CCc2cc3c(c4c2[C@H]1[C@H](O)c1ccccc1-4)OCO3`, for which the inhibition was 18.4%.

For `COCc1cc(=O)n2c([nH]c3ccccc32)c1C#N`, the inhibition is 38.4%.

`Cc1cccc(C)c1NC(=O)COC(=O)c1c2c(nc3ccccc13)/C(=C\c1ccc3c(c1)OCO3)CCC2`: the inhibition was 1.3%.

Turning to `COc1ccc(N2C3=C(C(=O)CC(C)(C)C3)C(c3ccccc3OC)C3=C2CC(C)(C)CC3=O)cc1`, the inhibition was 2.8%.

As to `CC1(C)CC(=O)C2=C(C1)Nc1ccccc1NC2`, the inhibition is -9.5%.

In the case of `O=C(Cn1c2ccccc2c(=O)c2ccccc21)N/N=C/c1ccc(N2CCCC2)c([N+](=O)[O-])c1`, the inhibition is 10.6%.

`COc1ccc(C2C3=C(CC(C)(C)CC3=O)Nc3c2c(=O)[nH]c2nc(C)nn32)cc1` (configuration not stated): the inhibition is 17.2%.

Consider `N=c1c(C(=O)NCc2ccc3c(c2)OCO3)cc2c(=O)n3ccccc3nc2n1Cc1cccnc1`, for which the inhibition was 48.7%.

With `COC(=O)Cc1cc(=O)oc2cc(O)ccc12`, the inhibition was 32.6%.

In the case of `Cn1c(C(=O)NCc2ccccn2)cc2c(=O)n3ccccc3nc21`, the inhibition is 11.6%.

With `N#Cc1c(N)n(-c2cccc(C(=O)O)c2)c2nc3ccccc3nc12`, the inhibition is -8.2%.
